# ± gives the standard deviation of the averaged measurements. Whole data set: some 25,000 sequences, median “ln(normalized median fluorescence intensity)” near 8.9, cut for the highest 2% near 10. For the sample, the highest values were picked, then their nearest neighbours and some sequences at random.
# System: PfAP2-LT AP2 domain (GST-tagged)
# Experiment: gcPBM binding intensity (ln(normalized median fluorescence intensity)); higher = stronger DNA binding
# Procedure, shortened: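 The binding buffer was 1× PBS containing 1% milk, 0.2 mg/ml BSA, 0.5% salmon testes DNA and 0.03% Triton X-100. In it, GST-tagged P. falciparum DNA-binding domains expressed in E. coli were applied for 1 h to an Agilent 4 × 180k array of primer-extended double-stranded 36-bp intergenic genomic probes plus negative controls. Binding intensity, read with Alexa488 anti-GST antibody and a 488 nm scan, is the highest Masliner-normalised natural-log median intensity across replicate spots of either probe orientation.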
row,Sequence,gcPBM binding intensity (ln)
1,AGAATAAAAAGGAACACACACACACCCATATATATA [CACACA_site3590],10.1 ± 0.5
2,AATAGAATAATCCTTACACACACACGCGCACGAATA [CACACA_site6365],9.78 ± 0.31
3,AACATTATAAGACACACACACACATATATAAATATA [CACACA_site6622],10.2 ± 0.38
4,TACAAAATGGGGAACACACACATATATAAATAAATA [CACACA_site7751],9.6 ± 0.63
5,CATATACTCGGACACACACACACACCGACAAAAAAA [CACACA_site4433],10.1 ± 0.41
6,AGTAATTTAAGGAATACACACAAGAAAAAAATAAGA [CACACA_site6177],9.13 ± 0.61
7,GAAATATTGAAACACACACACAAACATATATATATA [CACACA_site1911],10.1 ± 0.26
8,ACAAATAAATAAAAAACACACACAAATAAATAAATA [CACACA_site8708],9.57 ± 0.38
9,AAAAAAAGTAAATGTTGTACTATAATATGTAATATA [XGTACX_site7966],8.63 ± 0.55
10,AATAAATATATATACACACCCATATATATATATATA [CACACA_site2595],9.73 ± 0.014
11,GTAAAAAAATAGCACACACACAAAAACACGCACAAA [CACACA_site6723],10.1 ± 0.23
12,AAAAAAGAAAAAAGGACACACATAAATATACTCACG [CACACA_site2904],9.16 ± 0.48
13,TTTAAATACAGACATACACACATACACCCACATATA [CACACA_site8078],9.61 ± 0.15
14,AAAATATGTAGCTACACACACATAAACAAAATAACA [CACACA_site1007],9.41 ± 0.3
15,ACAAAAAAAATAAGCACACATATATATATATATATA [CACACA_site816],10.1 ± 0.38
16,TTTATAATATGTTATACATGCAGGTACCTTTTTGTA [TGCATGCA_site746],8.9 ± 0.46
17,AATTGTTCGATATATGCACACAGTTTTGTTATTTTT [CACACA_site1615],9.25 ± 0.34
18,AATAAAGGAGCCTATGAACACACACCGGTACATATA [CACACA_site9352],9.33 ± 0.51
19,CTCTTGTCATTTTGCACACACACATGGATAGGTTAT [CACACA_site5655],9.81 ± 0.33
20,TTAGAAATTCATTTTACACACAATTCAAAAGAATGT [CACACA_site2104],8.79 ± 0.42
21,AAAAAAAAAAAACACACACACACACTAGTACATACA [CACACA_site4551],10.2 ± 0.3
22,CATACACCCATACATACACACATACAGATATATATA [CACACA_site5123],9.29 ± 0.33
23,AATAAACATATATACACACACAAAAAAAAAAACATA [CACACA_site424],9.59 ± 0.5

row,Sequence,gcPBM binding intensity (ln)
1,ATGAACAAGGGGCACACACACATTATGACTAATTTA [CACACA_site3204],9.6 ± 0.45
2,CATATTATATTTTCATGTACACATAACATATTTATA [XGTACX_site4787],8.76 ± 0.42
3,AAAAGATAATTATGCACACACACACCCAGACACAAC [CACACA_site5428],10.34 ± 0.021
4,TAAAATATAGAAAATTTTATTAAATATAAAAAAATA [CACACA_negctrl_site1441],8.28 ± 0.47
5,TTTATACATACATTCGTGCACATACGTATAACATAT,9.07 ± 0.37
6,AAAAAAAAAAAAAACACACACACAAAATAAACAAAC [CACACA_site2720],9.66 ± 0.44
7,AAAGGATATAGACACACACACACATATATATATATA [CACACA_site2200],10.3 ± 0.32
8,AGTATACGCAGACACACACACACATATATATATATA [CACACA_site1735],10.22 ± 0.042
9,TATATACATATATACACACACATATATATATATATA [CACACA_site2805],9.905 ± 0.0071
10,AGATTATAAAATTCTACACACATATATACCTATATA [CACACA_site5848],9.04 ± 0.42
11,ATGCATATATTTATGTGTACATATATTTGTAGGGGG [XGTACX_site6063],10.2 ± 0.36
12,TTTTATTTTTAAGGATGTACTCAATTGTTTATATAC [XGTACX_site3965],8.85 ± 0.4
13,AGGAGGAACAAACAAAACAATAAAAATTATAATAAA [GTGCAC_negctrl_site206],8.78 ± 0.64
14,TATGTGCCAAAACACACACACATATATATATATATA [CACACA_site469],10.2 ± 0.2
15,AAAAAAAAAAAAAACACACACACATAGACCTCCAAT [CACACA_site3563],10.2 ± 0.26
16,TTTATTTTATCATTTGCACACGCACCCAGACATAAA [CACACA_site4347],9.19 ± 0.35
17,AAAAAAAAAAAAAAAACATGCAGTTAGTGGTTTTTT [TGCATGCA_site243],8.82 ± 0.4
18,GAATAAAAATTTTAATGTACATATTTTTTATTTATA [XGTACX_site8935],8.41 ± 0.49
19,GTTTAGATAAAAGGGCGTACATCTATTTTTGACTAA [XGTACX_site7170],8.62 ± 0.36
20,AGCCTCGGGGTCATATATATATATATATATATATAT [CACACA_negctrl_site512],10.35 ± 0.05
21,AATATATAAACATATACACACAAAAACATATATATA [CACACA_site4855],9.21 ± 0.33
22,ATAAATAAAAAACACACACACACACCCAAAAAAAAA [CACACA_site2624],9.88 ± 0.3
23,CGAAAAAATAAAAAAAAAATAAAATAAAATAAATAA [TGCATGCA_negctrl_site278],8.56 ± 0.59

row,Sequence,gcPBM binding intensity (ln)
1,TATATATATATATATGTGCGCATTACTTTAAGAATA,9.6 ± 0.25
2,GACGACTATATTAATTGTACTCAATTTAAGCATAAT [XGTACX_site2750],8.72 ± 0.35
3,AAATTTATAAAGAACACACACATATATATATATATA [CACACA_site48],10 ± 0.21
4,ATACTTATGATAAATACACACTTGAAATTAAGGATT [CACACA_site4772],8.85 ± 0.37
5,ATATAAGAAAAGCACACACACACAAAAAAAAAAAAA [CACACA_site2827],10.1 ± 0.42
6,CATACATACGGACACACACACATATATATATATATA [CACACA_site5598],10.3 ± 0.15
7,TGAACACATACATACACACACACAAAAAAAAAAAAA [CACACA_site392],9.76 ± 0.4
8,AAAAATAAAAATTGCACACTAAAAAATTACGCACGA [CACACA_site3418],8.94 ± 0.35
9,TACAATTGTAAAGGCGCACACATATATATATATATA [CACACA_site1392],10.3 ± 0.23
10,TATATATATATATACACACACACACCGATATATATA [CACACA_site8813],10 ± 0.11
11,ATAATATGAAAACACACACACACACCCAAAAAAAAA [CACACA_site2011],10.1 ± 0.15
12,CTAAAATACAGACACACACACACATATATATATATA [CACACA_site4150],10.07 ± 0.021
13,TGAAGCAAAAACAAAACACACATATAAATAAATAAA [CACACA_site3925],9.15 ± 0.52
14,ACTTGACACGGACACACACACATATATAAAAAAAAA [CACACA_site4576],9.53 ± 0.51
15,ATATATATATATATATGTACATATAATTTTTTTTTT [XGTACX_site6948],9.56 ± 0.16
16,AAAAAAAAGAATTATTGTACAAAAGAACAATAAATA [XGTACX_site1368],8.73 ± 0.57
17,CAAAAAATTCAACACACACACACACCGATAAATAAA [CACACA_site8330],10.11 ± 0.071
18,CACCCATACACATACAAACACACATTCTATATATAT [CACACA_site1600],9.28 ± 0.46
19,AATATCAATGATGTTACATGCAAGAGAATCCACAAA [TGCATGCA_site678],8.96 ± 0.42
20,TATAAAAAAATATATATATATATTATATGTGTAGAA [TGCATGCA_negctrl_site391],8.71 ± 0.54
21,CAACAAAATAAACACACACACACAAACACAAAAAAA [CACACA_site5806],10.2 ± 0.27
22,CATACACAGAAACACACACACATATATATATATATA [CACACA_site4519],10.2 ± 0.3
23,TCTATACCTATTCTTACACACATATGTATAAATATA [CACACA_site6407],9.04 ± 0.36

row,Sequence,gcPBM binding intensity (ln)
1,ATATATTATATGTACACACACATATAAGGGATTATA [CACACA_site5],9.28 ± 0.4
2,CCTTTAAGCAAAAACACACACACATATTTATTTATA [CACACA_site6294],9.41 ± 0.3
3,CATATATAAATATATACACACATACATACATACATA [CACACA_site5988],9.36 ± 0.4
4,ATATATAAAATTATATGTACATATATAATATATATA [XGTACX_site529],8.77 ± 0.39
5,ATATTATATATGTATAGTACATATTATAAGAAAAAT [XGTACX_site3457],8.87 ± 0.65
6,CCATAAAAAGGATACACACACACACGCACATATATA [CACACA_site6550],9.92 ± 0.11
7,AAAAAAAAAAAACACACACACACACCGAAATATATA [CACACA_site4261],9.99 ± 0.33
8,GTAATATATACAAAATGTACAAAACAATAACATGAT [XGTACX_site8575],9.2 ± 0.52
9,AATACACGCAAACACACACACACACCCACATATATA [CACACA_site638],10.3 ± 0.14
10,AAAAAAAAAACATACACACACATATATATATATATG [CACACA_site1586],9.46 ± 0.3
11,CCCGAACAAACAAATAAACACACAAAAAAAAATATA [CACACA_site8540],9.15 ± 0.47
12,GGGCATATAATATAAAGTACAGGACTATAAAAATAT [XGTACX_site4481],8.86 ± 0.59
13,ATGATTATTTTAAAAAGTACTAATTATTATTTTTTT [XGTACX_site7242],8.34 ± 0.47
14,AAAATAAATAAATAAATAAATATATATATATATATA [XGTACX_negctrl_site345],9.16 ± 0.3
15,GGAACAAATAATATCACACATATATATATATATATA [CACACA_site5670],10.2 ± 0.41
16,AAATTGTCAAAACACGCACACACATATACATAATAA [CACACA_site1743],9.62 ± 0.36
17,TACACAAATATATACATACACACATATATACGCATA [CACACA_site394],9.27 ± 0.3
18,AAAATTGGTGAAAATGAAAATATGATTATATGTATA [XGTACX_negctrl_site505],8.56 ± 0.53
19,CATACAGACATACATACACACATACATACAGACATA [CACACA_site6996],9.56 ± 0.35
20,ATAAATATTAAAAGTACACACAGATACACTAATTAT [CACACA_site1808],9.16 ± 0.36
